Bioassay records deposited in PubChem by National Center for Advancing Translational Sciences (NCATS).
ERK EGF inh = EGF-driven ERK pathway inhibition | Potency, µM (titrated, usually from 11.5 µM), for inactives: at the top dose activity change, negative = inhibition, usual class: inhibitors | HEK293-V1b, EGF-stimulated phospho-ERK AlphaScreen | 130,000 compounds, 0.41% hits; active = well fitted inhibition curve with a large enough effect;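 note: plate controls were stimulated vehicle wells for no effect and unstimulated vehicle basal for full effect; nearly all actives have a fitted effect of over 55% in size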
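Readout: AlphaScreen signal for phosphorylated ERK in lysed HEK293 cells stably expressing V1b. Stimulus 25 nM EGF, 5 min, following 30 min compound exposure. Data scaled to DMSO basal and full EGF activation.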
* hit, by the source's call; [ ] = remark or other dose. Only a selection was taken, and hits are over-represented in it overall. Potency is the fitted concentration of half-maximal effect.

SMILES | ERK EGF inh
Nc1ncn([C@H]2O[C@@H](CO)[C@@H](O)[C@@H]2O)c(=O)n1 | -3.7%[25.7 µM]
O=C(c1ccco1)N1CCC2(CCCN(c3ccncc3)C2)CC1 | -3.8%
COc1c2c(c(C(=O)/C=C/C(C)=C/c3ccccc3)c3c1OCO3)CCN(C)C2 | -7.1%
COc1cccc(N=c2oc3cc(O)ccc3cc2C(=O)NCC2CCCO2)c1 (stereo not given) | 28.2µM*
CCC(=O)NCCc1cc2ccc(C)c(C)c2[nH]c1=O | 3.0%
COc1ccc2[nH]c3c(=O)n(CCCN4CCOCC4)cnc3c2c1 | -6.4%[57.5 µM]
CCOC(=O)N1CCC(=NNc2nc3ccccc3s2)CC1 | 4.5%[57.5 µM]
O=C(O)c1cccc(Nc2ncnc3sccc23)c1 | -2.4%
N[C@@H](Cc1cc(CP(=O)(O)O)cc(-c2ccccc2Cl)c1)C(=O)O | -6.0%
Cc1nc2cnc(Nc3ccccc3)nc2n(C)c1=O | -3.5%
N#C/C(=C\c1ccco1)C(=O)NCc1ccccc1 | -2.7%
COC(=O)[C@@]1(Cc2ccc(OC)cc2)[C@H]2c3cc(C(=O)N(C)C)n(Cc4ccc(OC)c(OC)c4)c3C[C@H]2CN1C(=O)c1ccccc1 | 7.8%
CN(C)c1ccc(-c2nc(NCc3cccnc3)c3ccccc3n2)cc1 | 20.3%
CCOc1ccc(NC2=C(OC)C(=O)c3ccccc3C2=O)cc1 | 12.6µM*
COc1ccc2c(c1)oc(=O)c1cc(OC)ccc12 | -4.5%[57.5 µM]
CS(=O)(=O)Nc1cccc(-c2nc(Nc3ccccc3)c3ccccc3n2)c1 | 25.8%
COc1ccc2nc3ccccc3nc2c1N | 28.2µM*
C=CC1=C(C)/C(=C/c2[nH]c(Cc3[nH]c(/C=C4\NC(=O)C(C)=C4C=C)c(C)c3CCC(=O)O)c(CCC(=O)O)c2C)NC1=O | 15.7%
O=c1c(-c2cc(O)c(O)c(O)c2)coc2cc(O)c(O)c(O)c12 | 18.3%
CN(C)C(=O)c1ccc(-c2nc(NCc3cccnc3)c3ccccc3n2)cc1 | 22.3%
CCn1ccnc1CN1CCc2c([nH]c3ccccc23)C1C(C)(C)C (stereo not given) | 31.6µM*
COc1ccccc1CNc1ncncc1-c1ccc(N(C)C)cc1 | 20µM*
COc1ccc(/C=C2\SC(=O)N(CC(=O)NNC(=O)c3ccccc3O)C2=O)cc1OC | 12.6µM*
O=C1c2ccccc2CC[C@H]1CNCCc1ccc(O)cc1 | -3.2%
COc1cccc(Nc2nc3ccc(OC)cc3s2)c1 | 5.9%
SMILES | ERK EGF inh
Cc1ccc(N/C(N)=N/c2nc(C)cc(C)n2)cc1 | 2.6%
C=CC1=C(C)C2=NC1=CC1=NC(=CC3=NC(=CC4=NC(=C2)C(C)=C4CCC(=O)O)C(CCC(=O)O)=C3C)C(C=C)=C1C.[Zn] | 2.5%
Cc1ccc(CC(Cc2nc3ccccc3[nH]2)c2nc3ccccc3[nH]2)cc1 (stereo not given) | 1.3%
Cc1ccccc1S(=O)(=O)Nc1ncnc2scc(-c3ccccc3)c12 | 8.6%
COC(=O)C/C=C/[C@@H](C)[C@H](OC)c1c(Br)ccc2c1OCO2 | -7.8%
CCCCC[C@H](O)/C=C/C=C/C/C=C\CCCC(=O)O | -16.1%
Cc1nnc(SCC2=C(C(=O)O)N3C(=O)C(NC(=O)Cn4cnnn4)[C@@H]3SC2)s1 (stereo not given in full) | 7.7%
COc1c(N2C[C@@H]3CCCN[C@H]3C2)c(F)cc2c(=O)c(C(=O)O)cn(C3CC3)c12 | 1.8%
COc1cccc([C@@H]2Oc3ccc(OC)cc3C[C@H]2OC(=O)NS(=O)(=O)c2ccc(C)cc2)c1 | -5.4%
CC(C)(C)OC(=O)C1=NOC2(C=CC(=O)C=C2)C1 | -2.4%
O=C(O)C(S)[C@@H](S)C(=O)O (stereo not given in full) | 3.7%
CN(C)c1ccc(C=NC(CO)C(O)c2ccc([N+](=O)[O-])cc2)cc1 (stereo not given) | 10.7%[57.5 µM]
COc1ccc(-n2c(=O)c(CCc3ccccc3)nc3cnc(N(C)C)nc32)cc1 | 3.8%
CCN(CC)c1ccc(NC2=C(Cl)C(=O)c3ccccc3C2=O)cc1 | 10µM*
COc1ccc2c(c1)c1ccc3c(c1n2C)C(=O)C=CC3=O | 31.6µM*
C=CCOC(=O)N[C@H](/C(C(=O)OC)=C(\C)NCc1ccccc1)c1ccc(Br)cc1 | -1.0%
COc1ccccc1CNc1ncncc1-c1ccoc1 | 26.5%
Nc1ccc(N=Nc2ccccc2)c(N)n1 | 3.2%[57.5 µM]
Cc1cnc(CN2CCc3c([nH]c4ccccc34)C2CC(C)C)[nH]1 (stereo not given) | -5.1%
CN(C)c1ccc(C(=O)NNC(=O)c2ccc(Cl)cc2)cc1 | -1.1%[57.5 µM]
COc1ccc(Nc2ncnc3c2cnn3-c2cccc(C)c2)cc1OC | -8.5%[57.5 µM]
C=C1C(=O)OC2C[C@@]3(C)CCCC(C)C3=CC12 (stereo not given in full) | 24.8%
C=C(CO)C1Cc2c(ccc3c2OC2COc4cc(OC)c(OC)cc4C2C3=O)O1 (stereo not given) | -9.4%
COC[C@@H](O)[C@@H](OC)[C@H](OC)[C@H](Cc1c(OC)cc(OC)cc1OC)OC | 0.3%
O=C(O)c1ccc(OCCn2ccnc2)cc1 | -6.7%[57.5 µM]
SMILES | ERK EGF inh
COc1cc(/C=C/C(=O)c2cccs2)cc(OC)c1OC | -6.6%
CN(C)c1ccc(C(c2ccc(N(C)C)cc2)c2ccc([N+](=O)[O-])cc2)cc1 | 14.1µM*
c1ccc(-c2csc3ncnc(NCCCN4CCOCC4)c23)cc1 | 5.3%
N[C@H](CC(=O)O)C(=O)O | 3.0%
CC(=O)c1cccc2c(O)c(C3=Nc4ccccc4C3=O)[nH]c12 | 25.1µM*
COc1cccc([C@@H]2Oc3ccc(Br)cc3C[C@H]2OC(=O)NS(=O)(=O)c2ccc(F)cc2)c1 | -2.8%
COc1ccccc1C(=O)/C=C/c1ccc(N2CCCCC2)c([N+](=O)[O-])c1 | 15.8µM*
C/C=C/C1=Cc2ccccc2C(C(C(=O)OC)C(=O)OC)N1C(=O)OC (stereo not given) | -4.6%
C=CCSSSCC=C | -17.8%
CC(=O)[C@@]1(O)CC[C@H]2C3CCC4=CC(=O)CC[C@]4(C)C3CC[C@@]21C (stereo not given in full) | -2.9%
COc1cc2c(cc1OC)[C@H](C)N(CC1C(=O)O[C@@H]3C[C@@]4(C)CCC[C@H](C)[C@@]45OC5[C@H]13)CC2 (stereo not given in full) | -5.6%
CCCCC/C=C\C/C=C\C/C=C\C=C\C(=O)CCCC(=O)O | -10.0%
CC(C)(C)OC(=O)NCCCCC1=CC2=CC(=O)C(C)(OC(=O)CCc3ccccc3)C(=O)C2=CO1 (stereo not given) | -6.4%
O=C1NN(c2ccccc2)C(=O)/C1=C/c1ccc(Sc2ccc(Cl)cc2)o1 | 28.2µM*
S=C(NC1CCCC1)N1CCN(c2cccc(Cl)c2)CC1 | -1.1%
C=CC[C@@](C(C)=O)(C(=O)OC)C(NC(=O)OC(C)(C)C)c1ccccc1 (stereo not given in full) | 1.0%
OC(CNCCC1C=Nc2ccccc21)Cn1c2ccc(Cl)cc2c2cc(Cl)ccc21 (stereo not given) | 22.4µM*
CCN1/C(=C2\C(=O)N(C)C(=S)N2C)C=Cc2cc(OC)ccc21 | 2.4%
COCC(=O)N1CCC2(CC1)CN(c1cccc(-c3ccccc3)c1)C2 | -14.6%
